KinaseGlo FLuc – blocks Kinase-Glo luciferase, a counter-screen artifact; Q27757; Kinase-Glo luciferase, ATP luminescence, 8 min; Potency, µM (titrated, usually from 38.3 µM), inactives show at the highest dose activity change, negative = inhibition, usual class: inhibitors; hit rate 0.28% among 200,000; AID 1379; further: on the % scale 0 is the no-effect control and ±100 the full control effect; nearly all actives have a fitted effect of over 60% in size
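Compound is pinned into ATP-containing buffer (10 uM ATP, imidazole pH 7.2, 7 mM MgCl2). Kinase-Glo luciferase reagent is then added. Light output is recorded following an 8-min room-temperature incubation.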
Rab9 prom act – activators of Rab9 promoter | hit rate 2.8% among 320,000 | Potency, µM (titrated, usually from 9.22 µM), for inactives: at the top dose activation, negative = inhibition, most hits filed as activators | Huh7 Rab9 promoter-luciferase reporter, luminescence, 24 h | AID 485297; further: % of control where 0% means no effect; nearly all actives have a fitted effect of over 60% in size
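Quantitative HTS format; Huh7 Rab9-luciferase reporter cells (1500/well) receive compound 2 h post-plating, incubate 24 h at 37 °C, then get luciferase reagent for 10 min before luminescence reading.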
SMN2 splice up – SMN2 splice variant enhancement | HEK293 SMN2-luciferase splicing reporter, luminescence, 30-36 h | Potency, µM (series often up to 46.1 µM), for inactives: top-dose activity change, positive = activation, most hits filed as activators | hit rate 2.8% among 210,000; further: % of control where 0% means no effect; nearly all actives have a fitted effect of over 55% in size
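qHTS luciferase splicing reporter: luminescence rises when SMN2 exon 7 is included in transfected HEK293 cells. Compound exposure lasted 30-36 h at 37C, with 4.5 mM final sodium butyrate as control, followed by a ONE-Glo read.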
NPC1 prom act – activates the NPC1 promoter; AID 485313; hit rate 2.4% among 320,000; Huh7 NPC1 promoter luciferase reporter, 24 h; Potency, µM (series often up to 9.22 µM), inactives show at the top dose activation, actives largely listed as activators; further: % of control where 0% means no effect; nearly all actives have a fitted effect of over 60% in size
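Luminescence from an NPC1 promoter-driven luciferase reporter in stably transfected Huh7 cells was measured after 24 h compound treatment at 37 °C, followed by 10 min ambient incubation with luciferase detection reagent.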
FLuc modulator – firefly luciferase modulation, counter-screen for miR-21 project. P08659. purified FLuc, Km substrates, luminescence inhibition. Potency, µM (top dose mostly 57.5 µM), inactives show at the highest dose activity change, negative = inhibition, actives largely listed as inhibitors. hit rate 6.9% among 360,000;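 further: plate controls were vehicle for no effect and reference inhibitor for full effect; nearly all actives have a fitted effect of over 55% in size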
Target sequence (P08659 whole entry, looked up): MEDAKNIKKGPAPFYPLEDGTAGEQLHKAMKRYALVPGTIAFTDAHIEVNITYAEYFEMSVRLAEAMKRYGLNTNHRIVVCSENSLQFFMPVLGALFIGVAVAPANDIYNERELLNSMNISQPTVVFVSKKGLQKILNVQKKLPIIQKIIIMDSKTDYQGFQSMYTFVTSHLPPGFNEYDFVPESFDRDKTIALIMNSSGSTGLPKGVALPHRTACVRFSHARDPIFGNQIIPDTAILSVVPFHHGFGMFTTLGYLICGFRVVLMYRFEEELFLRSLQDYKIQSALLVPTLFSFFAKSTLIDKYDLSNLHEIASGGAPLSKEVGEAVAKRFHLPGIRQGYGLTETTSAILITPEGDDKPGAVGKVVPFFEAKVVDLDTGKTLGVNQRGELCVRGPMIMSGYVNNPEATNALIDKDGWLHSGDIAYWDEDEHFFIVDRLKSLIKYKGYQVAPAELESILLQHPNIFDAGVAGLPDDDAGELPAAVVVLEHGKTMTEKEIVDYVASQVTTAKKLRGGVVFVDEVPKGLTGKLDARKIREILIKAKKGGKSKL
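Purified P. pyralis luciferase, 10 nM final, with Km-level 10 uM D-luciferin and 10 uM ATP in 50 mM Tris acetate pH 7.5, 10 mM Mg acetate, 0.01% Tween-20, 0.05% BSA; 6-point qHTS titration about 60 µM downward; luminescence read.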
The depositor's hits bear a star; [ ] = another dose, or the depositor's remark. This is a sample that favours compounds with a hit; in the whole collection about 7.3% have one here. The call rests on the fitted dose curve; in most records, active means well fitted curve in the direction sought with a large enough effect; inconclusive means small, poorly fitted or top-dose-only effect, or another doubt; inactive means no such curve, though single readings can be large; an effect the other way counts as inactive or inconclusive. Potency means the concentration at half of the fitted maximal effect.

How did COc1ccc(C2CC(c3ccc(C)o3)=NN2C(C)=O)cc1 (stereo not given) do in these assays?
KinaseGlo FLuc: 0%; Rab9 prom act: inconclusive; SMN2 splice up: 13µM*; NPC1 prom act: inconclusive; FLuc modulator: inconclusive

How did CC(C)C(=O)Nc1nc(-c2ccc3c(c2)CCN3C(=O)C2CC2)cs1 do in these assays?
Rab9 prom act: inconclusive; NPC1 prom act: inconclusive; FLuc modulator: 15µM*

Results for COc1ccc2c(c1)c1c(c(=O)n(-c3cccc(Cl)c3)c(=O)n1CC(=O)NCC1CCCO1)n2C (stereo not given) ?
FLuc modulator: 0%

Results for COc1ccc(-c2cc(CNS(=O)(=O)c3ccc(NC(C)=O)cc3)on2)cc1 ?
Rab9 prom act: 1%; NPC1 prom act: 0%; FLuc modulator: -1%

How did COc1ccc(-c2cc(CS(=O)(=O)c3ccccc3)on2)cc1 do in these assays?
KinaseGlo FLuc: 1%; Rab9 prom act: 3.2µM*; SMN2 splice up: 18µM*; NPC1 prom act: 3.2µM*; FLuc modulator: 11µM*

What do the screens show for `O=C(COC(=O)c1ccccc1Br)Nc1ccc(F)cc1`?
KinaseGlo FLuc: -1%; Rab9 prom act: 7%; SMN2 splice up: 11%; NPC1 prom act: -2%; FLuc modulator: 19µM*

Results for CCn1c(=O)n(CC)c2cc(S(=O)(=O)Nc3ccccc3C)c(C)cc21 ?
KinaseGlo FLuc: 5%; Rab9 prom act: 0%; SMN2 splice up: 7.9µM*; NPC1 prom act: -3%; FLuc modulator: -1%

Results for COc1cc(/C=N/NC(=O)C23CC4CC(CC(C4)C2)C3)cc(Br)c1O ?
KinaseGlo FLuc: 0%; Rab9 prom act: 3%; SMN2 splice up: 6%; NPC1 prom act: -1%; FLuc modulator: 13µM*

How did Cc1ccccc1NC(=O)C1CCN(S(=O)(=O)c2ccccc2)CC1 do in these assays?
FLuc modulator: 3%

Results for CN(C)/C=C/c1oc2ccc(O)cc2c1[N+](=O)[O-] ?
KinaseGlo FLuc: -5%; Rab9 prom act: 3.2µM*; SMN2 splice up: 20%; NPC1 prom act: 26%; FLuc modulator: inconclusive

How did CCN(CC)CC(=O)Nc1ccc2c(c1)N(C(=O)CN(CC)CC)c1ccccc1CC2 do in these assays?
KinaseGlo FLuc: -4%; Rab9 prom act: -4%; SMN2 splice up: 14%; NPC1 prom act: 11%; FLuc modulator: -14%

What do the screens show for `C=Cc1cccc(NC(=O)c2ccc(NC(=O)c3ccco3)cc2)c1`?
Rab9 prom act: 15%; NPC1 prom act: 2%; FLuc modulator: 3%

Results for CCOc1ccc(NC(=O)/C(C#N)=C\c2ccc(-c3ccc(Cl)cc3)o2)cc1 ?
SMN2 splice up: -3%; FLuc modulator: -7%

How did Cc1ccc(NC(=O)c2ccc3c(=O)n4c(nc3c2)CCC4)cc1F do in these assays?
Rab9 prom act: 2.5µM*; NPC1 prom act: 3.2µM*

What do the screens show for `CC(/C=C1\SC(=S)N(CC(=O)N2CCN(c3ccccc3)CC2)C1=O)=C\c1ccccc1`?
KinaseGlo FLuc: -2%; Rab9 prom act: -5%; SMN2 splice up: -1%[1.84 µM]; NPC1 prom act: -2%; FLuc modulator: 1%

How did COc1cccc(CN(C)C(=O)c2ccc(COc3ccc(Cl)cc3)cc2)c1OC do in these assays?
Rab9 prom act: 29%; NPC1 prom act: inconclusive; FLuc modulator: 13µM*

Results for N#CCn1nnc(-c2ccc3c(c2)OCO3)n1 ?
Rab9 prom act: 10%; NPC1 prom act: 9%; FLuc modulator: inconclusive

Results for COC(=O)N/N=C/c1ccccc1 ?
KinaseGlo FLuc: -7%; Rab9 prom act: 4%; SMN2 splice up: 30%; NPC1 prom act: -2%; FLuc modulator: -16%

How did Cc1cc(O)c(NC(=O)c2ccc(Br)o2)cc1C do in these assays?
KinaseGlo FLuc: -7%; Rab9 prom act: 17%; SMN2 splice up: 14µM*; NPC1 prom act: 20%; FLuc modulator: inconclusive

Results for c1ccc(CCc2ccccc2-c2nc(-c3cccnc3)no2)cc1 ?
KinaseGlo FLuc: -2%; Rab9 prom act: -10%; SMN2 splice up: -12%; NPC1 prom act: 4%; FLuc modulator: 13%

Results for Cc1cc(F)ccc1NC(=O)c1csc2c1CCC(C)C2 (stereo not given) ?
SMN2 splice up: 6.3µM*; FLuc modulator: inconclusive
